From PubChem BioAssay AID493200 (National Center for Advancing Translational Sciences (NCATS), 2011)
Records with an inconclusive call do not appear. Values without a mark were called inactive. Calls of active or inactive are those of the source. The call rests on the fitted dose curve; in most records, active means well fitted activation curve with a large enough effect; inconclusive means small, poorly fitted or top-dose-only effect; inactive means no such curve, though single readings can be large or run the other way.

Experiment: qHTS Assay for Rab9 Promoter Activators: Initial hit validation from the primary screen; on activation: % of control where 0% means no effect
Settings: Huh7 Rab9 promoter luciferase reporter, 24 h; series mostly up to 46.1 µM; activation: at the top concentration
Outline: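 Huh7 cells stably carrying a Rab9 promoter–luciferase construct, plated in reduced-serum medium with 10% FBS, rested 2 h, then exposed to compounds in DMSO for 24 h at 37C. Luminescence read 10 min after adding Amplite luciferase reagent.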
Potency means the concentration at half of the fitted maximal effect.

Row | Compound | activation | Potency
1 | O=C(NCCc1c[nH]c2ccccc12)C(=O)NCC(c1ccco1)N1CCN(c2ccccc2F)CC1 (stereo not drawn) | -1.77% | 
2 | CCOc1ccc(S(=O)(=O)NCc2ccccc2)cc1C(N)=O | -17.8% | 
3 | O=C(Nc1ccc(-c2nc3cccnc3s2)cc1)c1ccc(Cl)nc1 |  | 888 nM (active)
4 | COCCNC(=O)Cn1nc(-c2ccccc2)c2ccccc2c1=O | 0.448% | 
5 | O=C(CCCC(=O)N(CC(=O)NC1CCCCC1)c1cccc(F)c1)Nc1ccccn1 | -0.895% | 
6 | CC1(C)CC(=O)c2c(O)c(-c3ccccc3)c(=O)n(-c3ccccc3)c2C1 | -6.27% | 
7 | Cc1ccc(NC(=O)c2cccc(N3C(=O)CCC3=O)c2)nc1 | 9.67% | 
8 | O=C(CCN1C(=O)c2ccccc2C1=O)Nc1ccc(-c2nc3ccccc3s2)cc1 |  | 281 nM (active)
9 | COCCn1c(SCc2ccc(C(=O)OC)o2)nc2cc(Cl)ccc2c1=O | -6.53% | 
10 | CC(=O)Nc1ccc(-c2csc(Nc3ncccn3)n2)cc1 |  | 353 nM (active)
11 | COc1ccc2oc(=O)c(C(=O)NC(C)c3ccccc3)cc2c1 (stereo not drawn) | 3.92% | 
12 | C=CCOC(=O)N1CCN(c2cccc(C(F)(F)F)c2)CC1 | -5.55% | 
13 | O=C(/C=C/c1ccco1)NCC1OCCc2ccccc21 (stereo not drawn) | -1.48% | 
14 | CC(C)CC(=O)N1CCN(c2ccc(NC(=O)c3ccco3)cc2)CC1 | 15.4% | 
15 | Cc1ccc(C)c(Nc2cc(C)nc3ncnn23)c1 | -2.73% | 
16 | Cc1ccc(C2C3=C(CC(C)(C)CC3=O)N(CCN3CCOCC3)C3=C2C(=O)CC(C)(C)C3)cc1 | -2.96% | 
17 | O=S(=O)(c1cccs1)N1CCN(c2ncccn2)CC1 | 2.9% | 
18 | COCCNC(=O)C1CCC(CNS(=O)(=O)c2ccc(F)cc2)CC1 (stereo not drawn) | -4.18% | 
